{"source": "PubChem BioAssay AID652283", "about": "(National Center for Advancing Translational Sciences (NCATS), 2013)", "note": "Results filed as inconclusive are left out. A number with no mark means an inactive call. The source made the active and inactive calls. The call rests on the fitted dose curve; in most records, active means well fitted inhibition curve with a large enough effect; inconclusive means small, poorly fitted or top-dose-only effect; inactive means no such curve, though single readings can be large or run the other way.", "data": [{"assay": "qHTS Assay for Lipid Storage Modulators: COS7 Assay against Probe and Analogs", "conditions": "COS7 lipid droplet area, BODIPY imaging, 18 h; cells loaded with 400 µM oleic acid", "how_it_was_run": "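COS7 cells treated 17-18 h with compound in 5% FBS medium, 0.2% DMSO and 400 microM oleic acid. Fixed cells stained with BODIPY 493/503 and Hoechst; lipid droplets counted from microscope images by visual review and image segmentation.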", "units": {"max response": "%"}, "values": [{"smiles": "CCOC(=O)C1CCN(C(=O)C(C)(C)NC(=O)Nc2ccc([N+](=O)[O-])cc2)CC1", "max response": 8.04}, {"smiles": "CCOc1ccc(CCNC(=O)c2cc3sccc3n2Cc2ccncc2)cc1OCC", "Potency": "2.96 µM (active)"}, {"smiles": "CCOc1ccc(CCNC(=O)c2cc3sccc3n2C(C)C)cc1OCC", "Potency": "1.18 µM (active)"}, {"smiles": "CC(C)(NC(=O)Nc1ccccc1Cl)C(=O)N1CCC(C(=O)O)CC1", "max response": 21.7}, {"smiles": "CCOc1cc(CCNC(=O)c2cc3sccc3n2Cc2ccccc2)cc(F)c1OCC", "Potency": "2.35 µM (active)"}, {"smiles": "CCOC(=O)C1CCN(C(=O)C(C)(C)NC(=O)Nc2ccc(C#N)cc2)CC1", "max response": -15.2}, {"smiles": "CCOC(=O)C1CCN(C(=O)C(C)(C)NC(=O)Nc2ccc(Oc3ccccc3)cc2)CC1", "Potency": "6.62 µM (active)"}, {"smiles": "CCOC(=O)C1CCN(C(=O)CNC(=O)Nc2ccccc2Cl)CC1", "max response": 11.1}, {"smiles": "CCOc1ccc(CCNC(=O)c2csc(Br)n2)cc1OCC", "max response": -17.2}, {"smiles": "CCn1c(C(=O)NCCc2ccc(OC)c(OC)c2)cc2sccc21", "max response": 3.82}, {"smiles": "CCNC(=O)C1CCN(C(=O)C(C)(C)NC(=O)Nc2ccccc2Cl)CC1", "max response": -3.83}, {"smiles": "CCOc1ccc(CCNC(=O)c2ccc3ccccc3n2)cc1OCC", "max response": -25}, {"smiles": "CCOC(=O)C1CCN(C(=O)C2(NC(=O)Nc3ccccc3Cl)CC2)CC1", "max response": -17.2}]}]}
